# Compound: CN[C@@H]1C[C@H]2O[C@@](C)([C@@H]1OC)n1c3ccccc3c3c4c(c5c6ccccc6n2c5c31)C(=O)NC4 [staurosporine]
# Experiment: log2 fold change of tryptic peptide abundance, ligand vs vehicle (limited proteolysis) (log2 ratio); higher = more trypsin-susceptible (destabilized)
# Conditions: ligand concentration: 20 uM; sample: K562 cleared lysate; digestion: 4 min, 22 C (HT-PELSA RT4min, Orbitrap Astral)
# Sequence of UniProt Q9H2G2 (Q9H2G2 whole entry, looked up): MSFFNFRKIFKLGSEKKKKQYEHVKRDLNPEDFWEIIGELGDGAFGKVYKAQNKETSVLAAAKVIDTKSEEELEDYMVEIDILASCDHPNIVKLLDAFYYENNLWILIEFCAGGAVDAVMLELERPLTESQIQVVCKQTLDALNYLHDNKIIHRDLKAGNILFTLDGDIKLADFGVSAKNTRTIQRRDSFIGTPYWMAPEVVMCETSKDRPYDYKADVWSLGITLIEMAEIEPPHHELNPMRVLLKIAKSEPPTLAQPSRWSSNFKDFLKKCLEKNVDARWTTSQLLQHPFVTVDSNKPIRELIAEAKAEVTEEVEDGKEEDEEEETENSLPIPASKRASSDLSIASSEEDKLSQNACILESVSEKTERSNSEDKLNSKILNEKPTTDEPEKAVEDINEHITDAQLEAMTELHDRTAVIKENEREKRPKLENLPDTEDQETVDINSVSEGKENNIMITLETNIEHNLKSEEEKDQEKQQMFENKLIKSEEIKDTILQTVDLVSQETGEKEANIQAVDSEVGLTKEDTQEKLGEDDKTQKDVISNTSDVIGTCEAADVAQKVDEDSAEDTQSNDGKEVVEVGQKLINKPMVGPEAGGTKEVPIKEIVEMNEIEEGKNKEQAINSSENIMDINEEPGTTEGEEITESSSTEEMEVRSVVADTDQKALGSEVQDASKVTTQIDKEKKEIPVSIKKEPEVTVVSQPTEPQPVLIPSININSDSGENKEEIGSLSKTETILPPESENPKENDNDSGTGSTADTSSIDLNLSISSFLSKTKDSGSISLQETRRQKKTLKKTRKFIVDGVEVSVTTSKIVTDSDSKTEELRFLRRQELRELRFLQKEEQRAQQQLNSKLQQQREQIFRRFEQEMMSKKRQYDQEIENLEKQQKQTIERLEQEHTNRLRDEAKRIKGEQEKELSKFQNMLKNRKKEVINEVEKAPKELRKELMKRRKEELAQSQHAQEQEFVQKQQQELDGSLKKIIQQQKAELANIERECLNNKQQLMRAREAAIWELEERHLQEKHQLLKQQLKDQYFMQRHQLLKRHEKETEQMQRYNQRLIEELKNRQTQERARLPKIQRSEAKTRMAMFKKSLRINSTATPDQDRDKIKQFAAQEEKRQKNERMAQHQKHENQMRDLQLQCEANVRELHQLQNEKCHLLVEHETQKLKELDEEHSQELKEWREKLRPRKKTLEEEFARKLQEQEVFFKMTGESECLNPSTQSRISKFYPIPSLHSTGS
# Sequence of UniProt Q14680 (Q14680 whole entry, looked up): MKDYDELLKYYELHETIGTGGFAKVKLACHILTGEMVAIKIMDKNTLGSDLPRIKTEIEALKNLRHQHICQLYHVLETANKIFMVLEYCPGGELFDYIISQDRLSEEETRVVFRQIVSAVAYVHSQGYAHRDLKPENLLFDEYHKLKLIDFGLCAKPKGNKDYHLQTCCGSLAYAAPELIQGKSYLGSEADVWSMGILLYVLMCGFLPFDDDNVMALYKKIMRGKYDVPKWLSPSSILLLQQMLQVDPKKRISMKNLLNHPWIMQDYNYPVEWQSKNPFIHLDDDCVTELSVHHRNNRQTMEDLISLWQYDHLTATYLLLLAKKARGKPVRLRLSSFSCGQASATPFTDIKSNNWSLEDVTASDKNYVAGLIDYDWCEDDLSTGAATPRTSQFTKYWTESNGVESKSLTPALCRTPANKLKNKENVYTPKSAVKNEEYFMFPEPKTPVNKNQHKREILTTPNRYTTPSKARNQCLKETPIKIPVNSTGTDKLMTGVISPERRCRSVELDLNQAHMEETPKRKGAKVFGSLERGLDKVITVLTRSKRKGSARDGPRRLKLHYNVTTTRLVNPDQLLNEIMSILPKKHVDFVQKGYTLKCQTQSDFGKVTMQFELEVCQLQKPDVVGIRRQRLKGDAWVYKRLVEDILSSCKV
# Sequence of UniProt Q9Y6E0 (Q9Y6E0 whole entry, looked up): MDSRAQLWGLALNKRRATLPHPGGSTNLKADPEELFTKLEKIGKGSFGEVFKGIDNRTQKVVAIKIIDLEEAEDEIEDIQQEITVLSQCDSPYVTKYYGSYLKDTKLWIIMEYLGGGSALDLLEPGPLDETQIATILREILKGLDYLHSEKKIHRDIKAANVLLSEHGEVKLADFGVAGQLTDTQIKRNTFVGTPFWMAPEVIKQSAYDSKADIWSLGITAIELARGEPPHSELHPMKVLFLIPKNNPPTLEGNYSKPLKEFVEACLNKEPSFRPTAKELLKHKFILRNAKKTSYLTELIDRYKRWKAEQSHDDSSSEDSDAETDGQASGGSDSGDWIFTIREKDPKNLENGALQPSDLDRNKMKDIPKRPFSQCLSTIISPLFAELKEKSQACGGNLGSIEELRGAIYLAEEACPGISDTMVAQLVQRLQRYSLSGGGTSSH
# Sequence of UniProt P25098 (P25098 whole entry): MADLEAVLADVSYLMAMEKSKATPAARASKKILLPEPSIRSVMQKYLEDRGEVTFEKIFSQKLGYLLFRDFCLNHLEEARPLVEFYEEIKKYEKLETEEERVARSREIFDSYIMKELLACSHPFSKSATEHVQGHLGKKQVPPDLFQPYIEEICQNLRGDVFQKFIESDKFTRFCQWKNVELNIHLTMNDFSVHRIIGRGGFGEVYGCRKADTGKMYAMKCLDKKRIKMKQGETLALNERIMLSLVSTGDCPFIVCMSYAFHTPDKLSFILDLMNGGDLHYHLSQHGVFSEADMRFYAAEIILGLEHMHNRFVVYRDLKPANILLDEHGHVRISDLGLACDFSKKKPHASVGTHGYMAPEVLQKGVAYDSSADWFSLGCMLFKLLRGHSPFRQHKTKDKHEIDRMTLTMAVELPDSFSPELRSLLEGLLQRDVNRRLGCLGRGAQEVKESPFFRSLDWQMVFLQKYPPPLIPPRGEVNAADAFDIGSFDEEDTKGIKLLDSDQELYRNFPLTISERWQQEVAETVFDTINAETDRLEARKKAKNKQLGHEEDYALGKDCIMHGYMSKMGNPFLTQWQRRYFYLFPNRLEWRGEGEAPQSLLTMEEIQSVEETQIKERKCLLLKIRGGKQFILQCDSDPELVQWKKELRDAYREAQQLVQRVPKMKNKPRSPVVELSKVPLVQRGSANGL
# Sequence of UniProt Q9BZF3 (Q9BZF3 whole entry): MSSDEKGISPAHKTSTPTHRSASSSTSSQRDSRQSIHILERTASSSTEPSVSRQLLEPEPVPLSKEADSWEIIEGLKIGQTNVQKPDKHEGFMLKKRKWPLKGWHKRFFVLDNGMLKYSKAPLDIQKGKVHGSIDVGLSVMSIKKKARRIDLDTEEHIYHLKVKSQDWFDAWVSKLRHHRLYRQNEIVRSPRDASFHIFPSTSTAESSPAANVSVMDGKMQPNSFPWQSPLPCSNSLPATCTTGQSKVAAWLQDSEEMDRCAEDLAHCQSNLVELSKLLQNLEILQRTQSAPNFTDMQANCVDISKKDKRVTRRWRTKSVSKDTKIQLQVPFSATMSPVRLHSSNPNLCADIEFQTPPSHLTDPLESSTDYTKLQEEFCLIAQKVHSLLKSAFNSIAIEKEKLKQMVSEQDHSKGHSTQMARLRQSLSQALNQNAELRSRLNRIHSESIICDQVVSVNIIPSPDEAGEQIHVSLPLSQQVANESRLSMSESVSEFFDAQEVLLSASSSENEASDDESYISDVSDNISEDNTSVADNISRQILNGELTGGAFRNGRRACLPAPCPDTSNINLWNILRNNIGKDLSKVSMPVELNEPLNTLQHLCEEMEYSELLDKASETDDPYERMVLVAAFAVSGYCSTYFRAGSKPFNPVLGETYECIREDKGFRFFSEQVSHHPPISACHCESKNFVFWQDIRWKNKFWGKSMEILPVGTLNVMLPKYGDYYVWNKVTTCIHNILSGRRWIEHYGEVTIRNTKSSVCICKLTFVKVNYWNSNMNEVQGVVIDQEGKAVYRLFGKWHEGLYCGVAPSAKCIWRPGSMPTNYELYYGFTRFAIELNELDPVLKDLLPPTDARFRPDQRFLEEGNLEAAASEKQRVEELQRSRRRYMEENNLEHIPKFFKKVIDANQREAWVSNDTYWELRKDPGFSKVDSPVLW
# Sequence of UniProt O75170 (O75170 whole entry): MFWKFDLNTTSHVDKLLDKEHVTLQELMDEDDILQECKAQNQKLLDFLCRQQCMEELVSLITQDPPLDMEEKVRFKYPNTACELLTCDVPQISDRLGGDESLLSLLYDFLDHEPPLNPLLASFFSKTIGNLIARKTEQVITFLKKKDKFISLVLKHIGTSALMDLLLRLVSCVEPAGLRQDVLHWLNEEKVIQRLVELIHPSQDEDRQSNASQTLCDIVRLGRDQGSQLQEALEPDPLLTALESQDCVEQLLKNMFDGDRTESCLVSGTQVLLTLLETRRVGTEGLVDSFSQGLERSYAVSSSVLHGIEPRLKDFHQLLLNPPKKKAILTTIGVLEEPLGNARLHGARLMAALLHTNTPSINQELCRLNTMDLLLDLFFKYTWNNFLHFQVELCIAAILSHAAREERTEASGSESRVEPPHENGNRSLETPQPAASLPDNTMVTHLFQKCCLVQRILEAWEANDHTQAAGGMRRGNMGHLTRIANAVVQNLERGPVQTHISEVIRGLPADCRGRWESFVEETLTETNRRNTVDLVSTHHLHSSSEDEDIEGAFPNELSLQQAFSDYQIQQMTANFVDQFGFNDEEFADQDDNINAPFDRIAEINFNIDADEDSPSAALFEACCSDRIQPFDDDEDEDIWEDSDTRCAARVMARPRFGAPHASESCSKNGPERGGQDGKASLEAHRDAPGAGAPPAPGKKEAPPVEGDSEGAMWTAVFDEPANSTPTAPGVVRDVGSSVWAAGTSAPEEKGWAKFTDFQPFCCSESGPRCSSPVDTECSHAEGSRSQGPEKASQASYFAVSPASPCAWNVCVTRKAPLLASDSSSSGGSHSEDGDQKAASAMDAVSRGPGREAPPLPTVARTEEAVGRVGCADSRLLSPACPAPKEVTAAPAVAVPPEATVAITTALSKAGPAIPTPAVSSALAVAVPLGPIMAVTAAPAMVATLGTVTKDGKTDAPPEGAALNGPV
row,Target,log2 fold change
1,"SLK (peptide sequence: LADFGVSAK, peptide start residue: 171) (UniProt Q9H2G2)",-3.91
2,"UniProt Q9NSY1 (peptide sequence: DGVNVVEEEIKK, peptide start residue: 212)",-4.3
3,"THRAP3 (peptide sequence: SYSPAHNR, peptide start residue: 53) (UniProt Q9Y2W1)",2.27
4,"MASTL (peptide sequence: IAVPKPPSIEEFSIVKPISR, peptide start residue: 24) (UniProt Q96GX5)",-1.05
5,"UniProt Q16513 (peptide sequence: HPFLVNLFACFQTK, peptide start residue: 717)",-2.07
6,"RPS6KA4 (peptide sequence: VLGTGAYGK, peptide start residue: 54) (UniProt O75676)",-0.533
7,"LIMK1 (peptide sequence: VNADPDYLPR, peptide start residue: 546) (UniProt P53667)",-1.05
8,"XRCC6 (peptide sequence: LGSLVDEFK, peptide start residue: 518) (UniProt P12956)",-0.499
9,"SRPK1 (peptide sequence: HFTEDIQTR, peptide start residue: 507) (UniProt Q96SB4)",-1.75
10,"EIF4A3 (peptide sequence: ETQALILAPTR, peptide start residue: 106) (UniProt P38919)",0.375
11,"OSBPL9 (peptide sequence: VVLPTFILER, peptide start residue: 391) (UniProt Q96SU4)",0.326
12,"UniProt O75170 (peptide sequence: ILEAWEANDHTQAAGGMR, peptide start residue: 456)",-0.977
13,"PIP5K1C (peptide sequence: DCLVLESFK, peptide start residue: 305) (UniProt O60331)",-0.54
14,"RIPK1 (peptide sequence: IADLGLASFK, peptide start residue: 154) (UniProt Q13546)",-0.814
15,"SGK3 (peptide sequence: FYAAEIASALGYLHSIK, peptide start residue: 265) (UniProt Q96BR1)",-1.54
16,"MELK (peptide sequence: DLKPENLLFDEYHK, peptide start residue: 132) (UniProt Q14680)",-1.98
17,"UniProt Q02750 (peptide sequence: SYMSPER, peptide start residue: 228)",3.08
18,"OSBPL6 (peptide sequence: NFVFWQDIR, peptide start residue: 687) (UniProt Q9BZF3)",-1.81
19,"VIM (peptide sequence: MFGGPGTASRPSSSR, peptide start residue: 14) (UniProt P08670)",0.344
20,"CAMK2G (peptide sequence: GAILTTMLVSR, peptide start residue: 302) (UniProt Q13555)",-1.14
21,"PITPNB (peptide sequence: GTSAADV, peptide start residue: 265) (UniProt P48739)",0.354
22,"UniProt Q2VIR3 (peptide sequence: FKNELER, peptide start residue: 69)",0.555
23,"UniProt P25098 (peptide sequence: DLKPANILLDEHGHVR, peptide start residue: 317)",-0.579
24,"NUP188 (peptide sequence: HTLNPEETSSVVR, peptide start residue: 331) (UniProt Q5SRE5)",1.1
25,"SDAD1 (peptide sequence: TLYTHIVTDIK, peptide start residue: 136) (UniProt Q9NVU7)",-0.683
26,"UniProt Q9Y6E0 (peptide sequence: AANVLLSEHGEVK, peptide start residue: 159)",-1.21

# Reference: the supplement of paper PMC12819154, “High-throughput peptide-centric local stability assay extends protein–ligand identification to membrane proteins, tissues and bacteria” (Nature Structural & Molecular Biology, 2025)
